Laboratory results reported in PubChem BioAssay (NCI).
This is part of a sample that, as a whole, favours compounds with a hit. Of some 83,000 tested, about 20% had one in any assay.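 A percent growth of 40 corresponds to 60% growth inhibition; 0 means no net growth; -100 means all cells died. Active threshold: below 10.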 Calls of active or inactive are those of the source.

How the values were obtained:
Experiment in all cases: NCI-60 one-dose screen, 48 h (100 = growth as untreated, 0 = no growth, -100 = all killed)
Conditions in all cases: 10 µM unless noted
DU-145 prostate = system: DU-145 prostate
K-562 leukemia = system: K-562 leukemia
MALME-3M melanoma = system: MALME-3M melanoma
MDA-MB-231 breast = system: MDA-MB-231 breast
RXF 393 renal = system: RXF 393 renal
SF-268 CNS = system: SF-268 CNS
SF-295 CNS = system: SF-295 CNS
SF-539 CNS = system: SF-539 CNS
UACC-257 melanoma = system: UACC-257 melanoma
M14 melanoma = system: M14 melanoma
HCT-15 colon = system: HCT-15 colon
HT29 colon = system: HT29 colon
SNB-19 CNS = system: SNB-19 CNS
U251 CNS = system: U251 CNS
PC-3 prostate = system: PC-3 prostate
SK-MEL-5 melanoma = system: SK-MEL-5 melanoma
UACC-62 melanoma = system: UACC-62 melanoma
LOX IMVI melanoma = system: LOX IMVI melanoma
SK-MEL-28 melanoma = system: SK-MEL-28 melanoma

Measured: growth

CCCCN(CCCC)C(=O)CC
inactive: DU-145 prostate 112% | K-562 leukemia 101% | MALME-3M melanoma 124% | MDA-MB-231 breast 114% | RXF 393 renal 128% | SF-268 CNS 105% | SF-295 CNS 109% | SF-539 CNS 112% | UACC-257 melanoma 129% | M14 melanoma 111% | HCT-15 colon 101% | HT29 colon 110% | SNB-19 CNS 114% | U251 CNS 120% | PC-3 prostate 98.2% | SK-MEL-5 melanoma 103% | UACC-62 melanoma 106% | LOX IMVI melanoma 104% | SK-MEL-28 melanoma 114%

COc1ccc(-c2c(N)n[nH]c2-c2cc3c(c(OC)c2OC)OCO3)cc1
inactive: DU-145 prostate 108% | K-562 leukemia 98.4% | MALME-3M melanoma 97.8% | MDA-MB-231 breast 83.7% | RXF 393 renal 108% | SF-268 CNS 99.1% | SF-295 CNS 102% | SF-539 CNS 93.1% | UACC-257 melanoma 98.7% | M14 melanoma 101% | HCT-15 colon 101% | HT29 colon 103% | SNB-19 CNS 104% | U251 CNS 94.1% | PC-3 prostate 101% | SK-MEL-5 melanoma 110% | UACC-62 melanoma 82.9% | LOX IMVI melanoma 95% | SK-MEL-28 melanoma 104%

COc1ccc(-n2c(=S)sc3c(Cl)nc(C)nc32)c(OC)c1
inactive: MALME-3M melanoma 80.2% | RXF 393 renal 42.6% | SF-295 CNS 85.1% | SF-539 CNS 20% | UACC-257 melanoma 77.9% | HCT-15 colon 21% | SNB-19 CNS 12.5% | PC-3 prostate 56.5% | SK-MEL-5 melanoma 80.1% | UACC-62 melanoma 51.6%
active: DU-145 prostate 6.39% | K-562 leukemia 2.62% | MDA-MB-231 breast -14.9% | SF-268 CNS 4.67% | M14 melanoma -18.8% | HT29 colon -7.41% | U251 CNS -39.6% | LOX IMVI melanoma -81.9% | SK-MEL-28 melanoma -3.3%

COc1ccc(-c2ccc(C)n2-c2ccc(-c3nc4ccccc4s3)cc2)cc1
inactive: DU-145 prostate 104% | K-562 leukemia 91.6% | MALME-3M melanoma 108% | MDA-MB-231 breast 68.4% | RXF 393 renal 94.7% | SF-268 CNS 96% | SF-295 CNS 86.5% | SF-539 CNS 99.3% | UACC-257 melanoma 109% | M14 melanoma 103% | HCT-15 colon 96.5% | HT29 colon 92% | SNB-19 CNS 91.9% | U251 CNS 90% | PC-3 prostate 91.6% | SK-MEL-5 melanoma 102% | UACC-62 melanoma 86.1% | LOX IMVI melanoma 88.3% | SK-MEL-28 melanoma 113%

CN(CCCCN(C[C@H]1Cc2ncccc2CN1)[C@H]1CCCc2cccnc21)C1CCC(F)(F)CC1
inactive: DU-145 prostate 97.9% | K-562 leukemia 72.3% | MALME-3M melanoma 153% | MDA-MB-231 breast 65.7% | RXF 393 renal 89.9% | SF-268 CNS 87.8% | SF-295 CNS 96.5% | SF-539 CNS 99.2% | UACC-257 melanoma 89.2% | M14 melanoma 101% | HCT-15 colon 70.4% | HT29 colon 82.3% | SNB-19 CNS 90.5% | U251 CNS 81.6% | PC-3 prostate 83.8% | SK-MEL-5 melanoma 104% | UACC-62 melanoma 98.2% | LOX IMVI melanoma 93.3% | SK-MEL-28 melanoma 106%

CCCCN(CCCC)C(=N)c1ccnc2ccccc12
inactive: DU-145 prostate 117% | K-562 leukemia 110% | MALME-3M melanoma 98.8% | MDA-MB-231 breast 119% | RXF 393 renal 127% | SF-268 CNS 103% | SF-295 CNS 93.8% | SF-539 CNS 113% | UACC-257 melanoma 66.2% | M14 melanoma 110% | HCT-15 colon 101% | HT29 colon 89.1% | SNB-19 CNS 115% | U251 CNS 107% | PC-3 prostate 105% | SK-MEL-5 melanoma 119% | UACC-62 melanoma 111% | LOX IMVI melanoma 101%

CC12CCCC(CC(=O)c3[nH]c4ccccc4c31)C2 (configuration not stated)
active: DU-145 prostate -15.6% | RXF 393 renal -21.7% | SF-539 CNS -19.1% | M14 melanoma 3.66% | SK-MEL-5 melanoma 6.25%
inactive: K-562 leukemia 11.2% | MALME-3M melanoma 36.4% | MDA-MB-231 breast 37.9% | SF-268 CNS 63.7% | SF-295 CNS 15.1% | UACC-257 melanoma 66.1% | HCT-15 colon 26.6% | HT29 colon 13.2% | SNB-19 CNS 27.9% | U251 CNS 24.9% | PC-3 prostate 22.5% | UACC-62 melanoma 37.4% | LOX IMVI melanoma 36.2% | SK-MEL-28 melanoma 53%

O=C(O)C1CCCCN1c1nc(Cl)nc(Cl)n1 (configuration not stated)
inactive: DU-145 prostate 107% | K-562 leukemia 103% | MALME-3M melanoma 108% | MDA-MB-231 breast 110% | RXF 393 renal 113% | SF-268 CNS 99.2% | SF-295 CNS 101% | SF-539 CNS 92.6% | UACC-257 melanoma 100% | M14 melanoma 108% | HCT-15 colon 102% | HT29 colon 106% | SNB-19 CNS 102% | U251 CNS 104% | PC-3 prostate 99.3% | SK-MEL-5 melanoma 97.3% | UACC-62 melanoma 99.8% | LOX IMVI melanoma 95.8%

FC(F)(F)c1ccccc1-c1cn2c(ccc3ccccc32)n1
inactive: DU-145 prostate 104% | K-562 leukemia 29.8% | MALME-3M melanoma 65.1% | MDA-MB-231 breast 69.5% | RXF 393 renal 84.4% | SF-268 CNS 90.3% | SF-295 CNS 62.1% | SF-539 CNS 78.6% | UACC-257 melanoma 70.3% | M14 melanoma 60.3% | HCT-15 colon 55.4% | HT29 colon 42.2% | SNB-19 CNS 83% | U251 CNS 88.5% | PC-3 prostate 79.4% | SK-MEL-5 melanoma 80.7% | UACC-62 melanoma 55.4% | LOX IMVI melanoma 74.5% | SK-MEL-28 melanoma 81.8%

COc1ccc(-c2nc(N3CCCC3=O)sc2Br)cc1OC
inactive: DU-145 prostate 114% | K-562 leukemia 94% | MALME-3M melanoma 111% | MDA-MB-231 breast 93.7% | RXF 393 renal 89.9% | SF-268 CNS 104% | SF-295 CNS 93.5% | SF-539 CNS 96.9% | UACC-257 melanoma 98.5% | M14 melanoma 116% | HCT-15 colon 89.8% | HT29 colon 82.7% | SNB-19 CNS 93.8% | U251 CNS 96.7% | PC-3 prostate 101% | SK-MEL-5 melanoma 89.8% | UACC-62 melanoma 90% | LOX IMVI melanoma 100% | SK-MEL-28 melanoma 102%

O=C1NN(C(=O)c2ccc(Cl)cc2)C(c2ccccc2)=N/C1=C\c1cn(-c2ccccc2)nc1-c1ccccc1
inactive: DU-145 prostate 103% | K-562 leukemia 99.2% | MALME-3M melanoma 77.7% | MDA-MB-231 breast 92% | RXF 393 renal 89.9% | SF-268 CNS 94.8% | SF-295 CNS 73.8% | SF-539 CNS 94.1% | UACC-257 melanoma 92.8% | M14 melanoma 83.4% | HCT-15 colon 92.6% | HT29 colon 87.8% | SNB-19 CNS 90.7% | U251 CNS 92.4% | PC-3 prostate 94.8% | SK-MEL-5 melanoma 79.9% | UACC-62 melanoma 91% | LOX IMVI melanoma 97.6% | SK-MEL-28 melanoma 94.8%

CCCCOc1ccc(/C=C2/SC(N3CCCC3)=NC2=O)cc1
inactive: DU-145 prostate 80.9% | K-562 leukemia 82% | MALME-3M melanoma 97.9% | MDA-MB-231 breast 95.6% | RXF 393 renal 90.9% | SF-268 CNS 98.7% | SF-295 CNS 93.8% | SF-539 CNS 87.9% | UACC-257 melanoma 102% | M14 melanoma 95.4% | HCT-15 colon 97.2% | HT29 colon 94.6% | SNB-19 CNS 92.8% | U251 CNS 84.6% | PC-3 prostate 88.7% | SK-MEL-5 melanoma 95.2% | UACC-62 melanoma 87.4% | LOX IMVI melanoma 96.2% | SK-MEL-28 melanoma 101%

Cc1ccc(S(=O)(=O)c2nc(-c3ccccc3)oc2S(C)(=O)=O)cc1
inactive: DU-145 prostate 30.4% | MDA-MB-231 breast 13.6% | RXF 393 renal 10.4% | SF-268 CNS 68.6% | SF-295 CNS 89.4% | UACC-257 melanoma 74.8% | M14 melanoma 17.8% | SNB-19 CNS 60.9% | U251 CNS 60.7% | PC-3 prostate 84% | SK-MEL-5 melanoma 88.8% | UACC-62 melanoma 75.7% | SK-MEL-28 melanoma 62.6%
active: K-562 leukemia 2.49% | MALME-3M melanoma -77.8% | SF-539 CNS -23.1% | HCT-15 colon -14.2% | HT29 colon -6.17% | LOX IMVI melanoma -32.7%

O=C(NNC(=O)N1c2ccccc2C=Cc2ccccc21)c1ccccc1
inactive: DU-145 prostate 107% | K-562 leukemia 101% | MALME-3M melanoma 117% | MDA-MB-231 breast 111% | RXF 393 renal 106% | SF-268 CNS 98.4% | SF-295 CNS 95.7% | SF-539 CNS 102% | UACC-257 melanoma 108% | M14 melanoma 110% | HCT-15 colon 101% | HT29 colon 103% | SNB-19 CNS 100% | U251 CNS 109% | PC-3 prostate 98.5% | SK-MEL-5 melanoma 104% | UACC-62 melanoma 101% | LOX IMVI melanoma 104% | SK-MEL-28 melanoma 102%

c1coc(CNc2ccnc(Nc3ccc(OCCN4CCCCC4)cc3)n2)c1
inactive: DU-145 prostate 91.6% | K-562 leukemia 27.6% | MALME-3M melanoma 110% | MDA-MB-231 breast 82.6% | RXF 393 renal 71.3% | SF-268 CNS 90.4% | SF-295 CNS 95.1% | SF-539 CNS 76.4% | UACC-257 melanoma 87.3% | M14 melanoma 102% | HCT-15 colon 89.6% | HT29 colon 57.6% | SNB-19 CNS 97.3% | U251 CNS 85.8% | PC-3 prostate 82.9% | SK-MEL-5 melanoma 80.3% | UACC-62 melanoma 93.6% | LOX IMVI melanoma 82.6% | SK-MEL-28 melanoma 107%

CCN(CC)c1ccc(N=O)cc1
active: HCT-15 colon 3.87% | HT29 colon -3.9%
inactive: DU-145 prostate 80.9% | K-562 leukemia 23.5% | MALME-3M melanoma 71.1% | MDA-MB-231 breast 47.4% | RXF 393 renal 72.5% | SF-268 CNS 59.1% | SF-295 CNS 92.7% | SF-539 CNS 77.2% | UACC-257 melanoma 33.2% | M14 melanoma 75.3% | SNB-19 CNS 93.1% | U251 CNS 42.9% | PC-3 prostate 44.6% | SK-MEL-5 melanoma 87.2% | UACC-62 melanoma 73.4% | LOX IMVI melanoma 15% | SK-MEL-28 melanoma 88.3%
